Publication PMC4336329 (PLoS ONE, 2015)
Among all 310,000 compounds or so, about 14,000 (4.5%) showed an effect of 50% or more. Effects have a minus sign here. What follows is part of a selection rich in strong results, with near analogues and random picks from the rest.

Each molecule was assayed against human ether-à-go-go-related gene (hERG) potassium channel (human, UniProt Q12809) (assay: primary screen, population patch clamp on CHO cells stably expressing hERG; higher = less effect of the substance).
Chain of human ether-à-go-go-related gene (hERG) potassium channel (Q12809 whole entry, looked up): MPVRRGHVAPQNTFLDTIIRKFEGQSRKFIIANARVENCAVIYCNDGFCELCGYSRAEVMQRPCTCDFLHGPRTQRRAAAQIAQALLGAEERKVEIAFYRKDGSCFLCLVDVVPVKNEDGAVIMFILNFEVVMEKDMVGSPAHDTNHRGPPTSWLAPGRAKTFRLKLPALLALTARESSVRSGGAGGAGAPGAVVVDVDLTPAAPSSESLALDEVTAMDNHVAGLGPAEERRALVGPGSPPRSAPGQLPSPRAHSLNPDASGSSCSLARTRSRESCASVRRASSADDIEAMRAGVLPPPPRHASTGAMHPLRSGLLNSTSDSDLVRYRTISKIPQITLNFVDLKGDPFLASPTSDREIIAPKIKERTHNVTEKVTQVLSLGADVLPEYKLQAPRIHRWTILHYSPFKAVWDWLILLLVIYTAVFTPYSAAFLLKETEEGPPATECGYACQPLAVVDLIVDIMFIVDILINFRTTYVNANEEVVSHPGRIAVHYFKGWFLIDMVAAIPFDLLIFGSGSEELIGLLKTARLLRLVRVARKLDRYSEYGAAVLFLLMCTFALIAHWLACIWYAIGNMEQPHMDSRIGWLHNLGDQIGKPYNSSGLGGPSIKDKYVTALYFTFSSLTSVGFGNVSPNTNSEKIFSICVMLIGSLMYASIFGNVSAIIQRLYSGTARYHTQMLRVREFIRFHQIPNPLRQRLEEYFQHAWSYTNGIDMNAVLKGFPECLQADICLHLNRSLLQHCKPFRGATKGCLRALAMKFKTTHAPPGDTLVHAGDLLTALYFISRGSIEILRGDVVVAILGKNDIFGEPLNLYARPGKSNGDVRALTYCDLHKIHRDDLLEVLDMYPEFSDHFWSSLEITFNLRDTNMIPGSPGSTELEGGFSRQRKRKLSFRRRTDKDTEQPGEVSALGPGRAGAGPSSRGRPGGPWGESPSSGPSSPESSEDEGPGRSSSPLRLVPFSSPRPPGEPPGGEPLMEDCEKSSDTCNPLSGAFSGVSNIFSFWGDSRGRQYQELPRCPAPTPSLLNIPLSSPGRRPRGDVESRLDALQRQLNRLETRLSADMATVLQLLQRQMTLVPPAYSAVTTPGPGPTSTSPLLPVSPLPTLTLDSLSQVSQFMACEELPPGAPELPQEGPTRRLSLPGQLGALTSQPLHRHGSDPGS
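Further: peak tail current of the secondary pulse compared with the same well before compound.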

Structure (SMILES)	hERG current change (%, negative = inhibition) at 10uM [%]
COc1ccccc1-n1cnnc1SCC(=O)Nc1ncc(Cl)cc1Cl	-0.265
O=C(CS(=O)(=O)c1ccccc1)N1CCN(c2ccccc2)CC1	2.36
Cc1nn(Cc2ccccc2)c(C)c1C(=O)NCc1ccccc1	6.55
CN(C)c1cccc(C(=O)N2CCC(n3nccc3NC(=O)C3CCOC3)CC2)c1 (stereo not drawn)	3.5
CCOC(=O)C1=C(CN2CCC(C)CC2)NC(=O)NC1c1ccc(Cl)cc1 (stereo not drawn)	-37.6
CC(=O)c1cccc(NC(=O)c2ccc3ccccc3c2)c1	6.07
CCN(CC)CCOC(=O)/C=C/c1ccccc1.Cl	-12.4
COc1ccccc1CN1CCN(Cc2nc(-c3ccc(C)cc3)oc2C)CC1	-58.8
C/C(=N\NC(N)=O)c1ccc(Cl)cc1	6.12
C/C(=N\Nc1nncc2ccccc12)c1ccc(OCC(=O)N(C)C)cc1	8.27
NC(=O)C1CCN(c2ccnc3cc(Cl)ccc23)CC1	-51.6
Cl.Nc1c2c(nc3ccccc13)CCCC2.O	-42.3
Cc1ccccc1CN1CCC(CNC(=O)Nc2ccc(F)cc2F)CC1	-31.4
COC(=O)c1ccc(NC(=O)CSc2nnc(C)n2-c2ccccc2)cc1	-2.35
CN(C)C(=O)c1cc2cc(Br)ccc2s1	-3.77
CCOC(=O)C1CCN(CC(O)COC(CC)c2ccccc2)CC1.Cl (stereo not drawn)	-63.7
Cc1cccc(N2CCN(Cc3nc(-c4ccc(F)cc4F)oc3C)CC2)n1	-41.3
COc1cc(/C=N/NC(=O)c2ccncc2)ccc1OC(=O)c1ccccc1Cl	-50.8
O=C1c2ccc(Oc3ccc4c(c3)C(=O)N(CCCO)C4=O)cc2C(=O)N1CCCO	-1.78
CC1CCCCN1C(=O)Cc1ccc(Cl)cc1 (stereo not drawn)	-11.1
COc1ccccc1NC(=O)CSc1nc2sc3c(c2c(=O)n1-c1ccccc1)CCN(C)C3	-26
